Reference: PubChem BioAssay (NCI)
The panel holds about 83,000 compounds, 20% with a hit somewhere; the sample as a whole holds those more often.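 Interpretation: 100, growth as untreated; towards 0, rising growth inhibition; 0, no net growth; 0 to -100, cell death. Compounds scoring below 10 were considered active.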 The source made the active and inactive calls.

How the values were obtained:
Assay in all cases: NCI-60 one-dose screen, 48 h (100 = growth as untreated, 0 = no growth, -100 = all killed)
Details in all cases: 10 µM unless noted
[1] = test system: SK-MEL-2 melanoma
[2] = test system: SN12C renal
[3] = test system: UO-31 renal
[4] = test system: TK-10 renal
[5] = test system: ACHN renal
[6] = test system: A498 renal
[7] = test system: CCRF-CEM leukemia
[8] = test system: MOLT-4 leukemia
[9] = test system: CAKI-1 renal

Measured: growth

Nc1c(C(=O)Nc2ccccc2)sc2nc3c(cc12)CCCCC3
inactive: [1] 12.6% | [2] 45.3% | [3] 21.5% | [4] 21.6% | [5] 30.3% | [8] 29.2%
active: [6] -5.02% | [7] 2.92%

COc1cc(/C=C\c2cc(OC)c(OC)c(OC)c2)cc(N/C=C\C(=O)c2c[nH]c3ccccc23)c1OC
inactive: [1] 46.7% | [2] 70.8% | [6] 39.3%
active: [3] -93% | [4] -43.4% | [5] -100% | [7] -57.3% | [8] -29%

COc1cc2c3c(c(=O)oc2cc1OS(=O)(=O)c1ccc(C(F)(F)F)cc1)CCCCC3
inactive: [1] 90.5% | [2] 89.7% | [3] 92.6% | [4] 122% | [5] 72.5% | [6] 86.3% | [7] 90.2% | [8] 95.9%

COc1ccc(S(=O)(=O)Nc2cc(/C=C\c3cc(OC)c(OC)c(OC)c3)cc(OC)c2OC)cc1OC
active: [7] 9.18%
inactive: [1] 36.6% | [2] 45% | [3] 40.7% | [4] 73.4% | [5] 45.1% | [9] 24.4% | [8] 17.1%

CNC(=O)Cc1nc(-c2cccc(NS(=O)(=O)c3c(F)cccc3F)c2F)c(-c2ccnc(Nc3ccccc3)n2)s1
inactive: [1] 55.2% | [2] 40.5% | [3] 27.3% | [4] 42.7% | [5] 10.7% | [9] 41.5% | [7] 87.6% | [8] 68.4%

COc1ccc(-c2nc3sccn3c2-c2ccnc(NCCCNS(=O)(=O)c3ccc(C)cc3)n2)cc1
inactive: [1] 25.9% | [2] 36.3% | [3] 15.5% | [4] 66% | [5] 22.4% | [9] 42.1% | [7] 18.9% | [8] 24.6%

COc1cc(OC)c(C(=O)/C=C/c2cccc(C(F)(F)F)c2)c(OC)c1
active: [1] -16.1% | [5] 3.47% | [7] 4.41% | [8] 1.4%
inactive: [2] 19.2% | [3] 26.9% | [4] 15.1% | [9] 33.8%

COc1ccc(C(=O)/C=C/c2cc(C(=O)c3cc(OC)c(OC)c(OC)c3)ccc2OC)cc1
inactive: [1] 60.8% | [2] 68.8% | [3] 53.7% | [4] 107% | [5] 41% | [6] 93.1% | [8] 10.5%
active: [7] 5.61%

CC(C)C[C@H](NC(=O)Cn1ccc(NCc2ccccc2)cc1=O)B(O)O
inactive: [2] 31.2%
active: [1] -6.74% | [3] -40.5% | [4] -10.7% | [5] 9.74% | [6] -20.9% | [7] 2.78% | [8] -10.3%

Nc1cc2c(cc1N)-c1cc(N)c(N)cc1C2
inactive: [1] 111% | [3] 53.9% | [4] 110% | [5] 96% | [9] 93.8% | [6] 63.5% | [7] 88.2% | [8] 92.3%

COc1ccccc1CNCCCN1C(=O)c2ccc3c4c(ccc(c24)C1=O)C(=O)N(CCCNCCCCNCCCCN)C3=O
active: [1] -55.8% | [2] 6.05% | [3] 8.57% | [6] 9.03%
inactive: [5] 17.2% | [9] 64% | [7] 13.8% | [8] 11.3%

COc1ccc(-c2cn[nH]c2-c2cc(OC)c3c(c2)OCO3)cc1
active: [1] -9.32% | [6] -18.8% | [7] 2.12% | [8] 3.98%
inactive: [2] 34% | [3] 27.8% | [5] 39.5% | [9] 24.9%

COc1ccc(OC)c(C(=O)c2oc3ccc(Br)cc3c2N)c1
active: [1] -9.79% | [9] 0.0162% | [6] -13.8% | [7] 4.72%
inactive: [2] 39.4% | [3] 27.5% | [5] 50.7% | [8] 19.4%

CCN(CC)P(=O)(N(CC)CC)N(CCCSC/C=C(\C)CC/C=C(\C)CCC=C(C)C)CCCN1CCN(C)CC1
inactive: [1] 118% | [2] 92.9% | [3] 92.8% | [5] 119% | [9] 89.9% | [6] 77.2% | [7] 87.2% | [8] 93.1%

COc1ccc(-c2nnc(COc3ccc(NS(=O)(=O)c4ccc(OC)cc4)cc3F)o2)cc1
inactive: [1] 68.2% | [3] 51.1% | [4] 80.9% | [5] 72.1% | [9] 64.1% | [6] 59.2% | [7] 43.1% | [8] 60%

COc1ccc(-c2nc(-c3nc4ccc(F)cc4[nH]3)cc3c2[nH]c2ccccc23)cc1
active: [3] 7.03%
inactive: [1] 29.4% | [2] 23.1% | [5] 32.1% | [9] 15.2% | [6] 26.4% | [7] 17.6% | [8] 22.5%

COc1cc(C2C=C(C)N=C3SC=C(C)N32)cc(OC)c1OC (centres undefined)
active: [1] -39.5% | [3] -87.2% | [4] -22.5% | [5] -75% | [9] -49.9% | [6] -27.6% | [7] -17.9% | [8] -2.68%

CC(C)[C@H](CO)Nc1nc(Nc2ccc(C(=O)NCCNS(=O)(=O)c3cccc4c(N(C)C)cccc34)c(Cl)c2)c2ncn(C(C)C)c2n1
active: [1] -16.1% | [6] -9.15% | [7] -1.68% | [8] -12.1%
inactive: [2] 12.1% | [3] 77.2% | [5] 43.4% | [9] 48.6%

COc1ccc(/C=C/c2nc(N3CCOCC3)c3nc(Cl)c(Cl)cc3n2)cc1OC
inactive: [1] 99.1% | [3] 108% | [4] 104% | [5] 100% | [9] 93.7% | [6] 93.7% | [7] 99.3% | [8] 87.6%

COc1cc(OC)c(C(=O)/C=C/c2ccc(C(F)(F)F)cc2)c(OC)c1
inactive: [1] 45.4% | [3] 56.4% | [4] 84.6% | [5] 60% | [9] 79.3% | [7] 25.9% | [8] 24%

CC(=O)C1CCC(C)=CC1=O (centres undefined)
inactive: [1] 94.3% | [3] 80.3% | [4] 97.7% | [5] 98.4% | [9] 96.5% | [6] 87.6% | [7] 100% | [8] 88.3%

COc1ccc(/C=C2\C(=O)N(C(=O)c3csc(NC(C)=O)n3)N=C2C)cc1
inactive: [1] 94.8% | [3] 81.9% | [4] 102% | [5] 107% | [9] 99% | [6] 121% | [7] 99% | [8] 86.9%

COc1cccc(-c2nc3sccn3c2-c2ccnc(NCCCNS(=O)(=O)c3ccccc3)n2)c1
inactive: [1] 58.1% | [3] 29.5% | [4] 82% | [5] 40.2% | [9] 52.5% | [7] 30% | [8] 29.4%

COc1cc(/C=C2\C=C(c3ccc(F)cc3)N(Cc3ccccc3)C2=O)cc(OC)c1OC
inactive: [1] 93.1% | [3] 45.9% | [4] 90.3% | [5] 73.1% | [9] 63.3% | [6] 57.4% | [7] 62% | [8] 25.9%

COc1cc(NS(C)(=O)=O)ccc1Nc1c2ccc([N+](=O)[O-])cc2nc2c(C)cccc12
inactive: [1] 25.4%
active: [3] -3.4% | [4] 5.21% | [5] -30.9% | [9] -21.2% | [6] -23.5% | [7] -11.8% | [8] -8.62%

COc1ccc(NC(=O)CSc2nc3ccccc3c(=O)n2Cc2cc(OC)c(OC)c(OC)c2)cc1
inactive: [1] 93% | [3] 73.5% | [4] 96.5% | [5] 80.6% | [9] 95.6% | [6] 87.1% | [7] 90.1% | [8] 68.8%

COc1ccc(C(=O)/C=C/c2ccc(/C=C/c3cc(OC)c(OC)c(OC)c3)cc2)cc1
inactive: [1] 65.1% | [2] 56.7% | [3] 40.6% | [5] 68.1% | [9] 74.4% | [6] 80% | [7] 19.6%
active: [8] 9.62%

O=C(O)Cc1ccc2c(c1)Cc1cccnc1O2
inactive: [1] 104% | [3] 94% | [4] 92.5% | [5] 111% | [9] 96.9% | [6] 104% | [7] 100% | [8] 102%

CC(C)C[C@H](NC(=O)[C@H](Cc1ccccc1)n1ccc(N2CCCCC2)cc1=O)B(O)O
inactive: [4] 16.9% | [5] 16.1%
active: [1] 2.84% | [3] -37.2% | [6] -24.6% | [7] 1.97% | [8] -2.84%
